The text below walks through data of PubChem BioAssay AID1851 (National Center for Advancing Translational Sciences (NCATS), 2009).

Structures are written as SMILES. Out of some 16,000 compounds screened, about 5,100 (32%) were called active. Inconclusive results (about 25%) are left out. This is one part of the list. Unmarked numbers belong to inactive results. Calls come from the whole dose curve; as a rule, active = well fitted curve in the direction sought with a large enough effect; inconclusive = small, poorly fitted or top-dose-only effect, or effect the other way; inactive = no such curve, though single readings can be large or run the other way.
% is set by controls: 0 for no effect and ±100 for the full control effect.

Sequence of Cytochrome P450 3A4 (Homo sapiens) (P08684 whole entry, looked up): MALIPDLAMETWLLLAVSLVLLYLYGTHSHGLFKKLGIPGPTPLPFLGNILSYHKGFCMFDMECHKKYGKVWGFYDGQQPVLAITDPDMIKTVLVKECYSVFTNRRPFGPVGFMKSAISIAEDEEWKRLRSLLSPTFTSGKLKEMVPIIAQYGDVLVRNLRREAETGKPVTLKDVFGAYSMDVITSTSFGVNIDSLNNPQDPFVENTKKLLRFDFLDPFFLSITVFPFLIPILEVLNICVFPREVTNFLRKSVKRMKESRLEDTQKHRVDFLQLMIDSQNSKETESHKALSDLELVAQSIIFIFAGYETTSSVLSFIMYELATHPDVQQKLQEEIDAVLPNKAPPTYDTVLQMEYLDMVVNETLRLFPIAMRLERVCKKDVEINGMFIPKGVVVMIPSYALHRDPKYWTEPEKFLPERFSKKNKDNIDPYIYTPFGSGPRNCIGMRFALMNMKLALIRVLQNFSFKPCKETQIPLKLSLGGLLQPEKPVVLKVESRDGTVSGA

This test has as its target Cytochrome P450 3A4 (Homo sapiens) (UniProt P08684). Kind of test: Cytochrome panel assay with activity outcomes. The conditions noted are these: recombinant CYP, pro-luciferin dealkylation, luminescence, p450-cyp3a4; series mostly up to 57.1 µM; activity, negative = inhibition: at the top concentration.
In the case of `COc1cccc(C(c2c(C)[nH]n(-c3ccccc3)c2=O)c2c(C)[nH]n(-c3ccccc3)c2=O)c1O`, the “activity, negative = inhibition” value was 2.06%. In the case of `O=C(Nc1ccc2ncccc2c1)Nc1ccc2ncccc2c1`, the activity, negative = inhibition was -24.8% [at 11.4 µM]. Take `Cc1cc(N2CCOCC2)ccc1/C=C1\SC(=O)N(C(C)C)C1=O`: the “activity, negative = inhibition” value is -18.9%. `CCCS(=O)(=O)N1CCCC(C(=O)NCCCN2CCN(c3ccccc3F)CC2)C1` (stereo unspecified): the “activity, negative = inhibition” value was -20.6%. Consider `COC(=O)[C@@]1(Cc2ccc(OC)cc2)[C@@H]2[C@@H](CC(=O)[C@H]2CC(=O)C(=O)N2CCCC2)CN1C(=O)c1ccccc1`, for which the AC50 was 0.794 µM (active).

For `CN(C)c1ccc(-c2cncnc2NCc2cccs2)cc1`, the AC50 is 0.794 µM (active). For `Cc1ccsc1-c1nc(-c2ccccc2)c(-c2ccccc2)[nH]1`, the AC50 is 14.1 µM (active). Turning to `COC(=O)[C@@]1(Cc2ccc(F)cc2)[C@H]2c3cc(C(=O)N4CCCC4)n(CCN4CNCC4=O)c3C[C@H]2CN1C(=O)c1ccccc1`, the AC50 was 2 µM (active). In the case of `C/C(=C/C(=O)NCc1ccccc1)C(=O)O`, the “activity, negative = inhibition” value is 9.5%. Turning to `O=C(N/N=C/C=C/c1ccccc1)c1cc2c(ccc3ccccc32)o1`, the “activity, negative = inhibition” value is -11.9%.

Take `COc1ccc(-n2c(=O)c(-c3cccc(F)c3)nc3cncnc32)cc1`: the AC50 was 20 µM (active). `CC(=O)OC1CCC(OC(C)=O)c2c1n([O-])c(C)c(C)[n+]2=O` (stereo unspecified): the “activity, negative = inhibition” value was -8.36%. For the compound `O=C(/C=C/c1ccc2ccccc2c1)c1ccoc1`, the “activity, negative = inhibition” value is -18.6%. For the compound `CC1(C)Cc2c(ccc3ccccc23)C(=O)N1`, the “activity, negative = inhibition” value is 2.26%.

In general, AC50 refers to the concentration at which the activity in the assay is half-maximal. Consider `FC(F)(F)c1cc(-c2ccco2)nc(NCc2cccs2)n1`, for which the AC50 is 25.1 µM (active). Turning to `COC(=O)c1ccccc1NC(=O)c1ccc(F)cc1`, the “activity, negative = inhibition” value was -21%. For the compound `O=C(N/N=C1/C[C@@H](O)[C@@H](O)[C@@H]2[C@@H]3C(=O)N(Cc4ccc5c(c4)OCO5)C(=O)[C@H]3CC[C@H]12)OCc1ccccc1`, the AC50 is 3.98 µM (active). The same measure, in the same setting: next, `CCCCCCCNS(=O)(=O)c1cccc2c(Cl)cccc12`: 7.94 µM (active); `CCOC(=O)c1oc2ccccc2c1NC(=O)c1ccc2c(c1)OCO2`: 2.24 µM (active); `Cc1cc(C)c2[nH]c(=O)c(CN(Cc3ccco3)C(=O)c3cccs3)cc2c1`: 2.82 µM (active).

`CCC(=O)Nc1cccc(C(=O)/C=C/c2ccccc2)c1`: the “activity, negative = inhibition” value is -23.2% [at 11.4 µM]. On to `CC(=O)OC[C@@H]1O[C@@H](O/N=C2/C[C@@H](O)[C@@H](O)[C@@H]3[C@@H]4C(=O)N(Cc5ccc6c(c5)OCO6)C(=O)[C@H]4CC[C@H]23)[C@H](OC(C)=O)[C@H](OC(C)=O)[C@@H]1OC(C)=O`, for which the AC50 is 5.01 µM (active). With `O=S(=O)(c1ccc(F)cc1)n1ccc(-c2cnc(-c3ccccc3)s2)n1`, the AC50 was 11.2 µM (active).

As to `Clc1ccccc1-c1nc(NCc2cccnc2)c2ccccc2n1`, the AC50 is 2.51 µM (active). Consider `COCCn1c(=O)cnc2cnc(Nc3cccc(OC)c3)nc21`, for which the AC50 is 15.8 µM (active).

As to `CC/C=C\CC[C@H](O)C1=CCCCC1=O`, the activity, negative = inhibition is -12.1% [at 11.4 µM].

In the case of `N#Cc1cccc(-c2ccc3ncnc(N4CCNCC4)c3c2)c1`, the AC50 is 20 µM (active).

Consider `CCOc1ccc(/C=C/C(=O)Nc2ccc(OC)cc2[N+](=O)[O-])cc1`, for which the “activity, negative = inhibition” value was -0.704%. As to `Cc1ccc(NC(=O)C2CCN(S(C)(=O)=O)CC2)cc1`, the activity, negative = inhibition is 0.664% [at 2.29 µM]. For `COC(=O)N1CCC[C@@]2(CCN(c3ccccn3)C2)C1`, the “activity, negative = inhibition” value was -29.4%.

Regarding `COc1cccc(Sc2cc(N3CCOCC3)nc(-c3ccccc3)n2)c1`, the AC50 was 0.794 µM (active).

As to `CC(=O)c1c(C(C)=O)c(C)n(NC(=O)c2ccccc2Cl)c1C`, the “activity, negative = inhibition” value was 17.3%. `COc1ccccc1CNc1ncnc2ccc(-c3ccccc3OC)cc12`: the AC50 is 6.31 µM (active). Take `CCN(CC(=O)Nc1ccc2c(c1)OCCO2)C(=O)c1cccc(S(=O)(=O)N2CCOCC2)c1`: the activity, negative = inhibition is -20.1% [at 11.4 µM].

For the compound `Nc1nonc1-n1nncc1-c1ccccc1`, the AC50 is 15.8 µM (active). Take `COc1ncc2ncc(=O)n(CCC#N)c2n1`: the “activity, negative = inhibition” value was -14.1%. In the case of `COc1ccc(C2CC(=O)CC(=O)C2n2cncn2)cc1` (stereo unspecified), the AC50 is 2.24 µM (active).

Turning to `Cc1ccccc1-n1cnc2cc(NCc3cccs3)ccc21`, the AC50 is 5.01 µM (active). With `COc1ncc2nc(CCc3ccccc3)c(=O)n(CCc3ccccc3)c2n1`, the AC50 is 3.16 µM (active). `C/C(=N\NC(=O)c1[nH]c2c([N+](=O)[O-])cc(C)cc2c1-c1ccccc1)c1cccnc1`: the AC50 was 1.12 µM (active).

For `CC(=O)NCCNc1ncncc1-c1ccccc1C`, the AC50 was 2.51 µM (active). The same measure, in the same setting: next, `CCN(CCCNC(=O)CC(C(=O)N1CCc2ccccc21)n1ccnc1)c1ccccc1` (stereo unspecified): 0.794 µM (active); `COc1ccccc1CNc1ccnc(-c2ccc(C(=O)N(C)C)cc2)n1`: 25.1 µM (active). Turning to `CN(C)C(=O)c1ccc(-c2ccc3ncnc(N4CCNCC4)c3c2)cc1`, the “activity, negative = inhibition” value was -29.4%. As to `O=C(O)COc1c(Cl)cc(Cl)c2cccnc12`, the activity, negative = inhibition was -9.36% [at 11.4 µM]. Take `CCOC(=O)c1cnc(SCCc2ccccc2)nc1N`: the AC50 result was “inactive”. On to `CC(=O)NNc1cccc(Cl)n1`, for which the “activity, negative = inhibition” value was 8.92%.

Turning to `COC(=O)/C=C\CCc1coc(/C=C\CNC(=O)OC)n1`, the activity, negative = inhibition was -19.3% [at 11.4 µM].

For the compound `Cc1ccc(S(=O)(=O)c2cc(N3CCOCC3)nc(-c3ccccc3)n2)cc1`, the activity, negative = inhibition was -13.7% [at 2.29 µM]. For the compound `CNc1cc(NS(=O)(=O)c2ccc(N)cc2)nc(NC)n1`, the AC50 is 0.794 µM (active). With `NC(N)=NC(=O)c1nc(Cl)c(N2CCCCCC2)nc1N`, the “activity, negative = inhibition” value is -23.3%. As to `CC(C)Oc1ccc2c(=O)c3cc(C(=O)O)ccc3oc2c1`, the “activity, negative = inhibition” value is -21.8%. With `C=CCC(C(=O)OC)(C(=O)OC)c1ccc([N+](=O)[O-])cn1`, the “activity, negative = inhibition” value was -25.4%. As for `COc1ccc(C(C(=O)NC2CCCCC2)N2CCC3(CC2)OCCO3)cc1` (stereo unspecified), the AC50 is 4.47 µM (active).

As to `CCO/C(C)=N/n1c2nc3ccccc3nc2c2c(=O)n(CC(C)C)c(C)nc21`, the AC50 is 28.2 µM (active).

With `N#Cc1cccc(-c2nc(NCc3cccnc3)c3ccccc3n2)c1`, the AC50 is 5.01 µM (active). Take `CC(=O)N/N=C/c1cc([N+](=O)[O-])ccc1OCCOc1ccccc1`: the “activity, negative = inhibition” value is 3.61%. On to `C[N+](C)(C)CCN(Cc1ccc(Cl)cc1)c1ccccn1`, for which the “activity, negative = inhibition” value was 15.1%. On the same count and under the same terms, next, `O=c1ccnc(SCc2ccc(Cl)cc2)[nH]1`: -11.7% [at 11.4 µM]. With `COc1ccccc1CNc1ncncc1-c1ccc2c(c1)OCO2`, the half-maximal activity concentration (AC50) was 0.2 µM (active). For the compound `O=C(Cn1cnc2c(oc3ccccc32)c1=O)NCc1ccco1`, the “activity, negative = inhibition” value is -25.9%. On the same count and under the same terms, next, `CN1CCN(S(=O)(=O)c2ccc3[nH]cc(C(=O)O)c(=O)c3c2)CC1`: -5.58%.

As to `CC1CCN(S(=O)(=O)c2ccc3c(c2)C(=NO)c2cc(S(=O)(=O)N4CCC(C)CC4)ccc2-3)CC1`, the activity, negative = inhibition is -0.656% [at 2.29 µM]. Consider `O=C(c1ccncc1)N1CCC[C@@]2(CCN(c3ccccc3)C2)C1`, for which the AC50 is 3.16 µM (active).

Consider `COc1ccc(C2=Nc3cccc4cccc(c34)N2)cc1`, for which the “activity, negative = inhibition” value was 12.5%. As for `Cc1ccc(NC(=O)CN2C(=O)N/C(=C/c3ccc(C)o3)C2=O)cc1`, the activity, negative = inhibition is 7.39% [at 2.29 µM]. The same measure, in the same setting: next, `COc1cc(C(=O)Oc2ccccc2/C=N/NC(=O)c2ccc(C)cc2)cc(OC)c1OC`: 18.9%. `COCCn1c(=O)c(C)nc2cnc(N3CCN(C)CC3)nc21`: the “activity, negative = inhibition” value is 2.49%. With `NC(=O)N1c2ccccc2C=Cc2ccccc21`, the AC50 entry was “inactive”. Take `CC1=C(C(=O)N2CCCCCC2)C2(CCC(C)CC2)OC1=O` (stereo unspecified): the AC50 is 11.2 µM (active). For the compound `N[C@@H](Cc1ccccc1)C(=O)O`, the activity, negative = inhibition was -6.07% [at 11.4 µM].
